Test [1] has as its target Lysosomal acid glucosylceramidase (Homo sapiens) (UniProt P04062). Nature of the test: Glucocerebrosidase-p2 (AID 348; in the data active = potency below about 10 µM; also: potency is read from the fitted curve at half-maximal effect). Particulars: purified GBA, blue fluorogenic substrate, 40 min. In outline: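 Compounds titrated from 0.6 nM upwards against 0.2 nM enzyme in pH 5.9 citric acid/KH2PO4, taurocholate, tween-20; blue fluorogenic substrate 80 uM, 40 min room temperature, stopped and read Ex 365/Em 440 for AC50.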

Test [2] in a line: AP1 Signaling Pathway (AID 357; active = well fitted curve in either direction with a large enough effect, not every such curve was filed as active; also: % is scaled to controls: 0 for no effect and ±100 for the full control effect). The settings on record: ME-180 AP-1-bla reporter, EGF-induced, beta-lactamase ratio, 5 h; at 7.69 µM (top of the series) unless noted. Put shortly:
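ME-180 cells with beta-lactamase reporter under AP-1 response element, stimulated with EC50 EGF; compounds tested in titration series, 5 h at 37 °C. CCF4 substrate added 2.5 h at room temperature; 460/530 nm emission ratio gave %activity and AC50.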

Test [3] is described as follows: NFAT Signaling Pathway (AID 444; active = well fitted curve in either direction with a large enough effect, not every such curve was filed as active;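 also: carbachol stimulus at about its EC50 of 1 µM final; % is scaled to controls: 0 for no effect and ±100 for the full control effect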). The settings on record: Jurkat NFAT-bla M1, carbachol, beta-lactamase ratio, 5 h; at 7.69 µM (top of the series) unless noted. In outline:
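Jurkat cells carrying an NFAT-driven β-lactamase reporter and co-transfected muscarinic M1 receptor were treated with compound plus carbachol (1 uM final, an EC50 level) for 5 h at 37 °C. CCF4 loading followed for 1 h at RT; 460/530 nm ratio gave %activity.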

Test [4] can be described thus: Stat Signaling Pathway (AID 446; active = well fitted curve in either direction with a large enough effect, not every such curve was filed as active;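 also: ME-180 cervical cancer cells given 40 pM IL-6 alongside compound; SIE-controlled beta-lactamase reporter measured as 460/530 nm FRET emission ratio; % is scaled to controls: 0 for no effect and ±100 for the full control effect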). The settings on record: ME-180 SIE beta-lactamase reporter, IL-6 stimulated, 5 h; at 7.69 µM (top of the series) unless noted. Put shortly: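 Reporter line: ME-180 cervical carcinoma, SIE-beta-lactamase. Treatment: compound with 40 pM IL-6, 5 hrs, 37 C, in low-serum OPTI-MEM with 10 mM HEPES pH 7.3. Detection: 460/530 nm fluorescence.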

Test [5] has as its target Glucocorticoid receptor (Homo sapiens) (UniProt P04150). Put plainly: GR-GFP Redistribution (AID 450;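 active = compounds whose dose series gives a full or clear partial fitted curve of increased nuclear translocation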; also: potency is read from the fitted curve at half-maximal effect). Particulars: U2OS GR-GFP nuclear translocation, laser cytometry, 2 h.
For test [6], the target named is Mitogen-activated protein kinase 10 (Mus musculus) (UniProt Q61831). Put plainly: JNK3 AlphaScreen Assay (AID 530; active = well fitted curve in either direction with a large enough effect, not every such curve was filed as active;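 also: kinase came from lysate of stimulated human HepG2 cells; signal reports phosphorylation of biotinylated GST-cJun 1-79 at Ser73 with 10 µM ATP; % is scaled to controls: 0 for no effect and ±100 for the full control effect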). Particulars: JNK3 lysate, c-Jun phosphorylation; series mostly up to 57.1 µM. Put shortly:
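JNK3 came from HepG2 lysates pre-activated with IL-1beta and TNF-alpha and phosphorylated biotinylated GST-cJun (1-79) at 10 uM ATP, pH 7.6, room temperature. Compounds were titrated. AlphaScreen signal used anti-phospho-cJun (Ser73) antibody.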
In general terms: In Alpha technology, singlet oxygen from a donor bead excites a nearby acceptor bead.

The target in test [7] is 3',5'-cyclic-AMP phosphodiesterase 4B (Homo sapiens) (UniProt Q07343). Put plainly: qHTS Assay for Inhibitors of PDE-IV (AID 607; active = well fitted activation curve with a large enough effect in the main read-out, with a control signal flat, not every such curve was filed as active; also: % of control where 0% means no effect). Particulars: HEK293 ACTOne CNG channel cells, membrane potential fluorescence; series mostly up to 22.9 µM. Put shortly:
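Cell-based read-out of cAMP via a modified cyclic nucleotide-gated channel and membrane potential dye (535/590 nm) in HEK293 cells expressing PDE4 endogenously. Compounds tested up to 22.9 uM final; 100 uM RO 20-1724 reference.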

Test [8] deals with Cytochrome P450 3A4 (Homo sapiens) (UniProt P08684). Put plainly: qHTS Assay for Activators of Cytochrome P450 3A4 (AID 885). Also: nearly all actives have a fitted effect of over 65% in size. Particulars: recombinant CYP3A4, Luciferin-PPXE luminescence, 60 min; series mostly up to 57.1 µM. Put shortly:
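Signal was normalized against complete inhibition by 57 uM ketoconazole. The reaction used 20nM CYP3A4 with 25uM Luciferin-PPXE, 10-min compound preincubation and a 60-min NADPH-supported step at RT.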

Test [9] can be described thus: qHTS Assay for Lipid Storage Modulators (AID 1519; calls by dose curve; also: potency is read from the fitted curve at half-maximal effect). Particulars: Drosophila S3 cells, BODIPY lipid droplet/cell ratio, laser cytometry, cells loaded with oleic acid; for activity change, negative = inhibition: at 57.5 µM (top of the series). Put shortly:
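Cells seeded at 5,000 per well were treated with compounds over a concentration series and loaded with oleic acid (400 uM, as added). Lipid droplet fluorescence (488 nm excitation, 500-530 nm channel) was read by laser-scanning cytometry and normalized to 20 uM Triacsin C.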

The target in test [10] is Dual specificity protein kinase CLK4 (Homo sapiens) (UniProt Q9HAZ1). Put plainly: qHTS Assay for Inhibitors of CDC-like Kinase 4 (Kinase-Glo Assay) (AID 1770). Also: % is scaled to controls: 0 for no effect and ±100 for the full control effect; nearly all actives have a fitted effect of over 65% in size. The settings on record: recombinant Clk4, Kinase-Glo ATP depletion luminescence; series mostly up to 66.7 µM. Put shortly:
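Clk4 25 nM, RS peptide 100 uM, ATP 1 uM, pH 7.5 Tris, 10 mM MgCl2, 2.5 mM DTT; 4.5 h RT; ATP depletion read by Kinase-Glo luminescence.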

Test [11] shares this target. Put plainly: qHTS Assay for Inhibitors of CDC-like Kinase 4 (ADP-Glo Assay) (AID 1771). Also: % is scaled to controls: 0 for no effect and ±100 for the full control effect; nearly all actives have a fitted effect of over 70% in size. Particulars: recombinant CLK4, ADP-Glo luminescence; series mostly up to 80 µM. In outline:
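Clk4 (25 nM) was incubated 1 hr at room temperature with 100 uM RS repeat peptide and 1 uM ATP in buffer with 2 mM MgCl2, 0.5 mM EGTA, 2.5 mM DTT. ADP formed was quantified by ADP-Glo luminescence.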
A general note: qHTS replaces the single test concentration by a dilution series.

For test [12] the target is unchanged. Nature of the test: qHTS Assay for Inhibitors of CDC-like Kinase 4 (ADP-FP Assay) (AID 1795).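 Also: recombinant human CLK4 phosphorylating RS repeat peptide at 1 µM ATP; % is scaled to controls: 0 for no effect and ±100 for the full control effect; nearly all actives have a fitted effect of over 60% in size.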 The settings on record: Transcreener ADP fluorescence polarization; series mostly up to 50 µM. Put shortly: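 Kinase activity was followed as ADP output, converted from fluorescence polarization with a calibration curve. Reactions ran one hour at low ATP (1 uM) with RS peptide substrate.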

The target in test [13] is Ubiquitin carboxyl-terminal hydrolase 1 (Homo sapiens) (UniProt O94782). Nature of the test: Inhibitors of USP1/UAF1: Pilot qHTS (AID 504865).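 Also: rhodamine fluorescence freed from ubiquitin-rhodamine substrate followed over time; top concentration of the series differs between compounds; % is scaled to controls: 0 for no effect and ±100 for the full control effect; nearly all actives have a fitted effect of over 35% in size.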 The settings on record: purified USP1/UAF1, Ub-rhodamine cleavage fluorescence; series mostly up to 54.9 µM. In outline:
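Enzyme-free wells gave the negative control, while test wells held 1nM USP1/UAF1 preincubated with compound for 15 min at room temperature. Ub-Rho at 150nM final started the reaction, and fluorescence at 480/540 nm was recorded kinetically.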

A short description of test [14]: Primary qHTS for small molecule stabilizers of the endoplasmic reticulum resident proteome: Secreted ER Calcium Modulated Protein (SERCaMP) assay (AID 1508630). Also: % is scaled to controls: 0 for no effect and ±100 for the full control effect. Particulars: SH-SY5Y GLuc-SERCaMP (Gaussia luciferase released on ER calcium loss) secretion, thapsigargin, luminescence; series mostly up to 38.4 µM. In outline: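 GLuc-SERCaMP-expressing SH-SY5Y cells, pretreated 16 h with compound, are challenged with thapsigargin to empty ER calcium stores; after 4 h, coelenterazine is added directly to the medium and luminescence is imaged.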

Test [15] concerns the target Glucocorticoid receptor (Homo sapiens) (UniProt P04150). Nature of the test: GR-EFC Redistribution (AID 451; calls by dose curve; also: potency is read from the fitted curve at half-maximal effect). Particulars: CHO-K1 GR-EFC translocation, beta-gal luminescence, 2 h. In outline:
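CHO-K1 cells stably expressing nuclear-localized β-gal enzyme acceptor and GR fused C-terminally to the enzyme donor fragment; ligand-driven nuclear translocation restores β-gal by complementation. Compounds titrated up to 46 uM final, 2 h at 37 °C; luminescence read.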

Test [16] has as its target Cytochrome P450 2C9 (Homo sapiens) (UniProt P11712). Put plainly: qHTS Assay for Inhibitors and Substrates of Cytochrome P450 2C9 (AID 883). Also: % is scaled to controls: 0 for no effect and ±100 for the full control effect; nearly all actives have a fitted effect of over 60% in size. Particulars: recombinant CYP2C9, luciferin-H luminescence, 60 min; series mostly up to 57.1 µM. In outline:
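CYP2C9 deoxyluciferin hydroxylation, 37C, 60 min with NADPH regeneration; 10nM enzyme, 100uM Luciferin-H (KM). Glo detection reagent stopped reaction; luminescence normalized to sulphaphenazole (57uM) full inhibition.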

Setting [17] is: measured here: cell count channel max response.
Setting [18] is: measured here: lipid channel max response.

Each structure is given as a SMILES string. Inconclusive results are not listed. Active and inactive are the calls of the source. Unless noted, calls follow the shape of the dose curve; as a rule, active = well fitted curve in the direction sought with a large enough effect; inconclusive = small, poorly fitted or top-dose-only effect, or another doubt; inactive = no such curve, though single readings can be large; an effect the other way counts as inactive or inconclusive.

Chain of Dual specificity protein kinase CLK4 (Homo sapiens) (Q9HAZ1 whole entry, looked up): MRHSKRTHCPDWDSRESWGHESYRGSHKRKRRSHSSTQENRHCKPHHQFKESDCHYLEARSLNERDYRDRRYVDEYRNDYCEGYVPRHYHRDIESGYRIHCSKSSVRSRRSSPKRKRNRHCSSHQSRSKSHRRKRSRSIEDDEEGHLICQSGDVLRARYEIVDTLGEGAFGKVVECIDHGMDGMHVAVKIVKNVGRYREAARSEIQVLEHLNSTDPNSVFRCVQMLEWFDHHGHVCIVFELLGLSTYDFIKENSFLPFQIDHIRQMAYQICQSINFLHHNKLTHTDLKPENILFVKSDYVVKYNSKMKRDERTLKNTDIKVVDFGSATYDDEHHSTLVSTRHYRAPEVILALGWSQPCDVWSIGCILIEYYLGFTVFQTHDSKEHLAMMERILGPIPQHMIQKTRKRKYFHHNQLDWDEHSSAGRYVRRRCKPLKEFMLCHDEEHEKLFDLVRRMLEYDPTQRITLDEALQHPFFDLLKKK
Chain of 3',5'-cyclic-AMP phosphodiesterase 4B (Homo sapiens) (Q07343 whole entry, looked up): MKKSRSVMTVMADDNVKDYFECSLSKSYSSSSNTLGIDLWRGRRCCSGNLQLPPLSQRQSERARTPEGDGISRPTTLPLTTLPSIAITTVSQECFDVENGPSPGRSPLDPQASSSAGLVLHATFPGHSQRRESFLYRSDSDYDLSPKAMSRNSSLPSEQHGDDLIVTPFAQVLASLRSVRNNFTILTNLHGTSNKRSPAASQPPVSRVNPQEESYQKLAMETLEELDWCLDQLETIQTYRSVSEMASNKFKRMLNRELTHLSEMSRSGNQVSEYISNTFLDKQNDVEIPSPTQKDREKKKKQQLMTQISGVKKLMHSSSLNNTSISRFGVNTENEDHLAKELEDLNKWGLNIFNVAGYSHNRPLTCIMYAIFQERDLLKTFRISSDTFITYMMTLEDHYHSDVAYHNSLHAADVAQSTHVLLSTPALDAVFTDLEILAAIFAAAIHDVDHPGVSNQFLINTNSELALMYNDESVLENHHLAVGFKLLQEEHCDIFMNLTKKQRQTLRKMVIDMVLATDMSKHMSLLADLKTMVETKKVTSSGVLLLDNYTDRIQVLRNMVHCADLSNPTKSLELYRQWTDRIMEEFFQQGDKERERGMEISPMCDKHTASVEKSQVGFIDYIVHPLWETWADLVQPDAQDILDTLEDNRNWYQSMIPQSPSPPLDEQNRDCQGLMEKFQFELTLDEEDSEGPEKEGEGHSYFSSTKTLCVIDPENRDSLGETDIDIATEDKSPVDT
Chain of Lysosomal acid glucosylceramidase (Homo sapiens) (P04062 whole entry, looked up): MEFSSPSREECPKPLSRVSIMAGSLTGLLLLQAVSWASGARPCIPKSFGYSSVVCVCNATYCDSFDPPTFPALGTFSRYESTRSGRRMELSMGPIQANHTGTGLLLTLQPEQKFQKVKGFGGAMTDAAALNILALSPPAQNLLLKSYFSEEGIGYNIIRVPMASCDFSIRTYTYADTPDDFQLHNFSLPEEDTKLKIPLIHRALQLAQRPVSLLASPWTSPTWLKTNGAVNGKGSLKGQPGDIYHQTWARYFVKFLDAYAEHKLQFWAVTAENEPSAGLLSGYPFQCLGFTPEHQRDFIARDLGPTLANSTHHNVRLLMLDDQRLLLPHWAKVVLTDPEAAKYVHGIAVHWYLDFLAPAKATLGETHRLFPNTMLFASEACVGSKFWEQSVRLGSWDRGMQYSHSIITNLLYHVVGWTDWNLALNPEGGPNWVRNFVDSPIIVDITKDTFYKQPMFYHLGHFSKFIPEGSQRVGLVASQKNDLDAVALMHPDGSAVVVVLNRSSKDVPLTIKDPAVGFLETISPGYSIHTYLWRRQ
Chain of Glucocorticoid receptor (Homo sapiens) (P04150 whole entry, looked up, the tested form may be a part): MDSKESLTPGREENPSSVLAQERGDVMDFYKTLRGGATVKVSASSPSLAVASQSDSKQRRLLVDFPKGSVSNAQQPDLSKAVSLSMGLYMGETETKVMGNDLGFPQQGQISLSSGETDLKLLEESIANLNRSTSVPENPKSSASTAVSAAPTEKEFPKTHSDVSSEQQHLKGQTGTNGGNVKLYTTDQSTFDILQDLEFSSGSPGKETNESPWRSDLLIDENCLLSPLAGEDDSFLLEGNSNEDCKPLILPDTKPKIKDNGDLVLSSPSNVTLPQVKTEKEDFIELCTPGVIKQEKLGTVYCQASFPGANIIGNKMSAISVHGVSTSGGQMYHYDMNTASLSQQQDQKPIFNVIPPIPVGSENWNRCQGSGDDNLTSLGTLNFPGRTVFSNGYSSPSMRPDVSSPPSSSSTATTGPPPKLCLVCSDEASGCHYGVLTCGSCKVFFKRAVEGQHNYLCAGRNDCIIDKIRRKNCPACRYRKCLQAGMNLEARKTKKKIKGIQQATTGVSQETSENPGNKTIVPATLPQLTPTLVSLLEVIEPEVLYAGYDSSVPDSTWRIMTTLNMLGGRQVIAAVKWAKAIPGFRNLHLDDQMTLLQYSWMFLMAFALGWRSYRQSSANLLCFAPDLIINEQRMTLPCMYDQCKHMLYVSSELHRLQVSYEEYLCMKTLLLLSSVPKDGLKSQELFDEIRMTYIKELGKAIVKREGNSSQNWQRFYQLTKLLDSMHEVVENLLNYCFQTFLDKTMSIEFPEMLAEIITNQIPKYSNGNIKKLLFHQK
Chain of Ubiquitin carboxyl-terminal hydrolase 1 (Homo sapiens) (O94782 whole entry, looked up): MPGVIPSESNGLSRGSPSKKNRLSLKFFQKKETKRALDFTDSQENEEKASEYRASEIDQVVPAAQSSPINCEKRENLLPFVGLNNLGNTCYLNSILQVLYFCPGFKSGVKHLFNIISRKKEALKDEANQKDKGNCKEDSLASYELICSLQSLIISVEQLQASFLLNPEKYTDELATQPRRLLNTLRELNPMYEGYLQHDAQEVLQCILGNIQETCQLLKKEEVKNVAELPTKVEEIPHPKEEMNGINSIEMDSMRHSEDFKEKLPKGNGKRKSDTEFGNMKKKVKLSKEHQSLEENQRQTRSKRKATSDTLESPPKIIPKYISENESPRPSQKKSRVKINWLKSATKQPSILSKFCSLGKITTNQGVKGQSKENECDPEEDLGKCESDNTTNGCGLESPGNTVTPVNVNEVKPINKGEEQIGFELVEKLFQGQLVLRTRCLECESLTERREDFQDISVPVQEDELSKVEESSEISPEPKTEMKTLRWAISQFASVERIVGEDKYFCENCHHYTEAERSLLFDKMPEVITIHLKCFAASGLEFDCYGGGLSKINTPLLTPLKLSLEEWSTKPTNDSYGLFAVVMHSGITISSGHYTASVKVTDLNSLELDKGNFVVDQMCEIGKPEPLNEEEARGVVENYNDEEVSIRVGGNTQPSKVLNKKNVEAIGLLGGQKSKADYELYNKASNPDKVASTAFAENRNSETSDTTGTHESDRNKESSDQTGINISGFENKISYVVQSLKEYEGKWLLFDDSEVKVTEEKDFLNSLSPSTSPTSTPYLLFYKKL
Chain of Cytochrome P450 3A4 (Homo sapiens) (P08684 whole entry, looked up): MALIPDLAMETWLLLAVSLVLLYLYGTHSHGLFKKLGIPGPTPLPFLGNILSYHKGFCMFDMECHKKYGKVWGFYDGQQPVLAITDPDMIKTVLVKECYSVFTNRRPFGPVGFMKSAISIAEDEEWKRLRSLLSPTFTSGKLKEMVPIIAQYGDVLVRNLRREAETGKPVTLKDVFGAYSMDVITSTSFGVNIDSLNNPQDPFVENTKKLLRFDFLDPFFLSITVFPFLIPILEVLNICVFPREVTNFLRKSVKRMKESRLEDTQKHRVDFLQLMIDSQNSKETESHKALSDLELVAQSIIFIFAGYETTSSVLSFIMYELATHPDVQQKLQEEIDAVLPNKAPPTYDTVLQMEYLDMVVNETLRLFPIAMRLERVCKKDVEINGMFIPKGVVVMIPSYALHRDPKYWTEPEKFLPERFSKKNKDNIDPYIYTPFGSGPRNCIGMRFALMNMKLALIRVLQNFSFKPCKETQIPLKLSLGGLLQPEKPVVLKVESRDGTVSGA
Chain of Cytochrome P450 2C9 (Homo sapiens) (P11712 whole entry, looked up): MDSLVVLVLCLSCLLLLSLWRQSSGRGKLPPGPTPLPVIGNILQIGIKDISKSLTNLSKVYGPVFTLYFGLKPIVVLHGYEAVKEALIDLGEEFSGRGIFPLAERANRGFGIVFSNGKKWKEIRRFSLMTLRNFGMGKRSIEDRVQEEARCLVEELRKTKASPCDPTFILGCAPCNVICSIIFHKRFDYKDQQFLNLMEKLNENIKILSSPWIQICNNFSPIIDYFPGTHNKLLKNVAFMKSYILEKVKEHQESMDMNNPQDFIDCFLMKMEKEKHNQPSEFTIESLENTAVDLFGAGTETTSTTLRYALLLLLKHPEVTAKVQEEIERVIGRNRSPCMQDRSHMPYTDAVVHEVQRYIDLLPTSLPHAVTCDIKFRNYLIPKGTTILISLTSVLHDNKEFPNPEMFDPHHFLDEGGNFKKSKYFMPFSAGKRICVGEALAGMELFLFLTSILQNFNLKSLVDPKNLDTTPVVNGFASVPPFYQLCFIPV

On to `COCCn1c(=O)c(C)nc2cnc(Oc3ccccc3)nc21`, for which the Potency was > 11.4 µM (inactive) in [1] and > 9.22 µM (inactive) in test [5]. Besides, the activity change, negative = inhibition in test [2] was -9.67% (inactive); in [3] it was -4.22% (inactive); in [9] it was 4.7% (inactive). For the same compound, in test [4], the activity, negative = inhibition was -12.4% (inactive). In addition, the compound was called inactive in [6]. In addition, the Potency entry in [7], in test [8], in test [10], in test [11], in test [12] and in test [13] was “inactive” each time. Also, the Potency entry in [14] is “inactive”. In addition, the max response in test [9] (setting [17]) was 23.5%; in test [9] (setting [18]), 27.5%.
For the compound `CN(C)Cc1ccccc1-c1cncnc1Nc1ccccc1`, the results for the Potency in test [1], in [5] and in test [15] were > 11.4 µM (inactive), > 46 µM (inactive) and > 46 µM (inactive), respectively. Also, the activity change, negative = inhibition was 7.98% (inactive) in test [2] and 5.53% (inactive) in test [9]. For the same compound, the activity, negative = inhibition in test [4] is 13.5% (inactive). For the same compound, in test [6], the compound was called inactive. The Potency result in [7], in test [10], in test [11], in test [12], in test [13] and in [14] was “inactive” throughout. Besides, the max response in test [9] (setting [17]) was 18.6%; in test [9] (setting [18]) it was 26.9%.
With `COc1ccccc1-c1nccc(NC2CCNCC2)n1`, the Potency in test [1] is > 11.4 µM (inactive); in test [5] it was > 46 µM (inactive); in [15] it was > 46 µM (inactive). The activity change, negative = inhibition is 3.56% (inactive) in test [2], 5.88% (inactive) in [3] and 2.87% (inactive) in [9]. The activity, negative = inhibition in [4] was 27.9% (inactive). Further, in [6], the compound was classed as inactive. Also, the Potency entry in [7], in test [10], in test [11], in test [12], in [13] and in test [14] was “inactive” throughout. Also, the max response stood at 7.38% in [9] (setting [17]) and 8.77% in test [9] (setting [18]).
For `COc1ccc(Oc2ncc3nc(-c4ccc(Cl)cc4)c(=O)n(C[C@H]4CCCO4)c3n2)cc1`, the Potency in test [1] is > 11.4 µM (inactive); in test [5], > 9.22 µM (inactive); in [15] it was > 46 µM (inactive); in test [9], 28.2 µM (active). The activity change, negative = inhibition is -19.3% (inactive) in [2] and -18.6% (inactive) in test [3]. For the same compound, the activity, negative = inhibition in test [4] was -13.9% (inactive). In addition, in test [6], the compound was called inactive. Besides, the Potency result in [7], in test [10], in test [11], in test [12], in test [13] and in [14] was “inactive” each time. Besides, the max response in test [9] (setting [17]) was -25.3%; in test [9] (setting [18]) it was -85.4%.
Turning to `COCCn1c(=O)c(-c2cccc(C#N)c2)nc2cnc(N(C)C)nc21`, the Potency in test [1] is > 11.4 µM (inactive); in [5], > 9.22 µM (inactive); in test [15] it was > 46 µM (inactive). The results for the activity change, negative = inhibition in test [2], in [3] and in [9] were -1.01% (inactive), -2.05% (inactive) and 3.6% (inactive), respectively. For the same compound, the activity, negative = inhibition in test [4] is -10.5% (inactive). Further, the compound was classed as inactive in [6]. Besides, the Potency entry in test [7], in test [10], in test [11], in test [12] and in test [14] was “inactive” in each case. In addition, the max response in test [9] (setting [17]) was 16.6%; in test [9] (setting [18]) it was 17.9%.
On to `CN(C)c1ncc2nc(-c3cccc(C#N)c3)c(=O)n(CCC#N)c2n1`, for which the Potency in [1] was > 11.4 µM (inactive); in test [5] it was > 9.22 µM (inactive); in [15], > 46 µM (inactive). In addition, the results for the activity change, negative = inhibition in test [2], in test [3] and in test [9] were -2.98% (inactive), 4.07% (inactive) and 1.84% (inactive), respectively. In test [4], the activity, negative = inhibition is -8.5% (inactive). In addition, the compound was classed as inactive in test [6]. Besides, the Potency entry in test [7], in [16], in test [10], in [11], in [12] and in [13] was “inactive” in each case. Moreover, the Potency result in test [14] was “inactive”. Besides, the max response in [9] (setting [17]) is 5.81%; in test [9] (setting [18]) it was 7.25%.

The record behind these values is PubChem BioAssay (NCATS).
